# Compounds with a hit are over-represented: about 2.1% of the library has one in this group of screens.
# TDP43 rescue = qHTS of TDP-43 Inhibitors; Potency, µM (doses to about 46.1 µM), inactives show at the highest dose growth rescue (activation), usual class: activators; 1.8% of 410,000 active; TDP-43 expressing yeast growth rescue, BacTiter-Glo, 24 h; also: % of control where 0% means no effect; nearly all actives have a fitted effect of over 50% in size
#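 In this qHTS, compounds that restore growth of yeast expressing TDP-43 appear as activators. Cells (OD600=0.02, galactose medium, raffinose-pregrown) are incubated with compound 24 hr at 30 deg C and growth is quantified by BacTiter-Glo.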
# Abeta yeast res = qHTS for compounds that reverse cellular toxicity of Amyloid beta (A-beta) peptide in yeast: Primary Screen; yeast expressing A-beta42, growth rescue, OD600, 48 h; response scale: 0% DMSO, 100% iron-clioquinol control; Potency, µM (series often up to 46.1 µM), hits mostly activators; 0.063% of 410,000 active; also: nearly all actives have a fitted effect of over 55% in size
#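 Growth rescue measured by 600 nm absorbance after 48 h yeast culture at 30 C with compound. Values normalized between DMSO and an equimolar ferric chloride plus clioquinol control.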
# aSyn rescue = qHTS of alpha-syn Inhibitors; Yeast expressing alpha-synuclein, growth rescue, BacTiter-Glo, 24 h; Potency, µM (titrated, usually from 46.1 µM), inactives show at the top dose growth rescue (activation), usual class: activators; 0.14% of 370,000 active; also: % of control where 0% means no effect; nearly all actives have a fitted effect of over 65% in size
#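 Rescue of yeast growth: cells expressing toxic alpha-synuclein, induced in galactose at OD600 0.02, incubated with compound 24 h at 30 C. ATP luminescence quantified growth; inhibitors of toxicity appear as activators.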
# FUS yeast rescue = qHTS for Suppressors of FUS Proteinopathy: Primary screen using FUS-linked yeast assay; AID 1347120, 2019; Potency, µM (highest dose often 76.6 µM), actives largely listed as activators; 0.24% of 390,000 active; S. cerevisiae FUS-expressing, growth rescue, OD600, 24 h;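 also: plate controls were DMSO vehicle for no effect and reference control for full effect; nearly all actives have a fitted effect of over 55% in size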
#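 FUS-expressing yeast, raffinose-pregrown, induced in 2% galactose minimal medium at OD 0.005; compounds in a dilution series, 24hr at 30C. Growth restoration read as absorbance at 600 nm. CP55940 positive control, DMSO negative.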
# * = called active by the depositor; i = inactive; u = inconclusive; x = no result given; ! = repeats disagree. Calls follow the shape of the dose curve; as a rule, active = well fitted curve in the direction sought with a large enough effect; inconclusive = small, poorly fitted or top-dose-only effect, or another doubt; inactive = no such curve, though single readings can be large; an effect the other way counts as inactive or inconclusive. Potency is read from the fitted curve at half-maximal effect.
SMILES,TDP43 rescue,Abeta yeast res,aSyn rescue,FUS yeast rescue
CCc1cccc2c(/C=N/NC(=O)c3cccc(S(=O)(=O)Nc4ccccc4Cl)c3)c[nH]c12,0%,u,-3%,x
Cc1cccc(N2C(S)=C(C#N)C(=O)NC23CCCCC3)c1,-25%,i,8%,x
Cc1cc(C)c2c(c1)-c1cc(C)nn1C(c1ccc3c(c1)OCO3)N2 (centres undefined),18µM*,i,11%,i
COCCN=c1scc(-c2cc(OC)c(OC)c(OC)c2)n1/N=C/c1c(C)[nH]c2ccccc12,22µM*,i,-18%,13µM*
Cc1cc(C(=O)NCc2ccc3c(c2)OCO3)ccc1[N+](=O)[O-],18µM*,u,-10%,i
COc1cc2c(C#N)c(N3CCCCC3)nc(N)c2c(N)n1,u,i,8%,i
O=C(Nc1ccccc1Sc1ccccc1)c1ccccc1,11µM*,u,-1%,i
O=c1cc(-c2ccccc2)nc(SCc2nc(-c3cccc(C(F)(F)F)c3)no2)[nH]1,2%,i,x,i
CC(=O)c1cccc(NC(=O)N(c2ccccc2)c2ccccc2)c1,16µM*,i,12%,i
COc1cc(C(=O)Nc2ccc(-c3nc4cc(C)c(C)cc4o3)cc2)cc(OC)c1OC,u,i,x,i
COc1ccc(Cl)cc1NC(=O)C1CSC(c2ccncc2)=N1 (centres undefined),7%,i,1%,i
O=C(c1cccc(S(=O)(=O)N2CCCCCC2)c1)N1CCN(c2ccccc2F)CC1,u,i,8%,i
Cc1ccc(C2CCN(C(=O)Nc3ccc(Cl)c(Cl)c3)C2)cc1 (centres undefined),u,i,x,i
CC1(C(=O)Nc2ccc(Cl)c(Cl)c2)CCN1CCc1ccccc1 (centres undefined),27%,i,1%,i
O=C(Nc1nc2c(s1)CCCC2)c1ccc(Br)o1,19%,i,-28%,i
FC(F)Oc1ccc(NC(=S)NC2CCCCCCC2)cc1,24%,11µM*,-9%,i
C[C@]12CCC(O)CC1=CCC1C2CC[C@]2(C)/C(=N\NC(N)=S)CCC12 (some centres undefined),25%,2.5µM*,3%,i
Cc1c(CCNC=O)cc(C)c2c3c(oc12)CCCC3,16µM*,i,17%,x
COCCNC(=S)N/N=C(\C)c1cccc(C(F)(F)F)c1,-18%,11µM*,-12%,i
Cc1ccc(C)c(N2CCN(C(=O)C3CCN(C(=O)c4cc5sccc5n4C)CC3)CC2)c1,13µM*,i,x,u
CCn1nc(-c2ccccc2)c(-c2ccccc2)c(C(=O)Nc2ccc(S(N)(=O)=O)cc2)c1=O,3%,i,x,i
COC(=O)c1cc2occc2n1Cc1nc(-c2cccc(Br)c2)oc1C,8%,i,x,i
C=CCOC(=O)Nc1nc(CCNC(=O)OCc2ccccc2)c(C(=O)O)s1,20%,i,6%,i
O=C(COC(=O)/C=C/c1ccc(C(F)(F)F)cc1)NC1CC1,6.3µM*,i,14%,i
COc1ccccc1N1CCN(C(=O)c2cc(-c3ccc(F)cc3)on2)CC1,13µM*!,i,-1%,i
SMILES,TDP43 rescue,Abeta yeast res,aSyn rescue,FUS yeast rescue
COc1ccc(/C=C/c2c([N+](=O)[O-])c(=O)n(C)c(=O)n2C)cc1OC,-14%,i,-9%,i
Cc1csc2ncc(C(=O)NCc3ccccc3Cl)c(=O)n12,22µM*,i,-1%,i
CC(C)NC(=O)N[C@H]1C[C@@H]2O[C@@H](CO)CC[C@@H]2O[C@@H]1CCc1ccc(-c2ccc(F)cc2)cc1,x,x,x,i
O=C(c1ccc(-c2cccc([N+](=O)[O-])c2)o1)N1CCN(c2ccc([N+](=O)[O-])cc2)CC1,-8%,i,1%,i
CCOC(=O)c1ccc(-n2c(CCC(=O)O)ccc2-c2cccs2)cc1,26%,i,20µM*,i
O=C(Nc1ccccc1)c1ccc(-c2ccc(Br)cc2)o1,13µM*,i,-21%,i
COc1cc2oc3ccccc3c(=O)c2cc1OC,16µM*,i,u,i
O=C(CC1CC2CCC1C2)Nc1nc(-c2ccccn2)cs1 (centres undefined),18µM*,14µM*,25µM*,i

# Assay outcomes: PubChem BioAssay, National Center for Advancing Translational Sciences (NCATS)
